From PubChem BioAssay (NCATS)
Inconclusive results are not listed. Calls of active or inactive are those of the source. Unless noted, calls come from the whole dose curve; as a rule, active = well fitted curve in either direction with a large enough effect (not every such curve was filed as active); inconclusive = small, poorly fitted or top-dose-only effect, or another doubt; inactive = flat fitted curve, though single readings scatter.

Columns and labels:
[1] = target: Lysosomal acid glucosylceramidase (Homo sapiens) (UniProt P04062); test: Glucocerebrosidase-p2 (AID 348; in the data active = potency below about 10 µM; note: potency is the fitted concentration of half-maximal effect); conditions: purified GBA, blue fluorogenic substrate, 40 min
In short: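 Normal human glucocerebrosidase (0.2 nM) with blue fluorogenic substrate (80 uM final) in citrate/phosphate pH 5.9 with 10mM sodium taurocholate, 0.01% tween-20; 40 min RT, NaOH/glycine stop; fluorescence Ex 365/Em 440; AC50 from a titration from 0.6 nM upwards.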

[2] = AP1 Signaling Pathway (AID 357); conditions: ME-180 AP-1-bla reporter, EGF-induced, beta-lactamase ratio, 5 h; at 7.69 µM (top of the series) unless noted;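 note: ME-180 reporter cells stimulated with EGF at its EC50 level; % is set by controls: 0 for no effect and ±100 for the full control effect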
In short: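 AP-1-bla ME-180 cells, Opti-MEM + 0.5% dialyzed FBS, plated overnight 37 °C. Cpd titration + EC50 EGF, 5 h 37 °C. CCF4 2.5 h RT; ex 405, em 460/530 ratio → %activity, AC50.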

[3] = NFAT Signaling Pathway (AID 444); conditions: Jurkat NFAT-bla M1, carbachol, beta-lactamase ratio, 5 h; at 7.69 µM (top of the series) unless noted;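 note: carbachol stimulus at about its EC50 of 1 µM final; % is set by controls: 0 for no effect and ±100 for the full control effect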
In short: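 Jurkat cells carrying an NFAT-driven β-lactamase reporter and co-transfected muscarinic M1 receptor were treated with compound plus carbachol (1 uM final, an EC50 level) for 5 h at 37 °C. CCF4 loading followed for 1 h at RT; 460/530 nm ratio gave %activity.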

[4] = Stat Signaling Pathway (AID 446); conditions: ME-180 (cervical carcinoma) SIE beta-lactamase reporter, IL-6 stimulated, 5 h; at 7.69 µM (top of the series) unless noted;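 note: ME-180 cervical cancer cells given 40 pM IL-6 alongside compound; SIE-controlled beta-lactamase reporter measured as 460/530 nm FRET emission ratio; % is set by controls: 0 for no effect and ±100 for the full control effect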
In short: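 FRET read-out (405 nm excitation, 460/530 nm emission) of a beta-lactamase reporter under a STAT-inducible element in ME-180 cervical carcinoma cells. Cells with compound receive 40 pM IL-6 for 5 h. Values are normalised to AC90 stimulation and AC90 JAK-inhibitor controls.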

[5] = target: Glucocorticoid receptor (Homo sapiens) (UniProt P04150); test: GR-GFP Redistribution (AID 450;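 active = compounds whose dose series gives a full or clear partial fitted curve of increased nuclear translocation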; note: potency is the fitted concentration of half-maximal effect); conditions: U2OS GR-GFP nuclear translocation, laser cytometry, 2 h
[6] = target: Glucocorticoid receptor (Homo sapiens) (UniProt P04150); test: GR-EFC Redistribution (AID 451; calls by dose curve; note: potency is the fitted concentration of half-maximal effect); conditions: CHO-K1 GR-EFC translocation, beta-gal luminescence, 2 h
In short: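 CHO-K1 cells stably expressing nuclear-localized β-gal enzyme acceptor and GR fused C-terminally to the enzyme donor fragment; ligand-driven nuclear translocation restores β-gal by complementation. Compounds titrated up to 46 uM final, 2 h at 37 °C; luminescence read.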

[7] = target: Mitogen-activated protein kinase 10 (Mus musculus) (UniProt Q61831); test: JNK3 AlphaScreen Assay (AID 530); conditions: JNK3 lysate, c-Jun phosphorylation; series mostly up to 11.4 µM;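 note: kinase came from lysate of stimulated human HepG2 cells; signal reports phosphorylation of biotinylated GST-cJun 1-79 at Ser73 with 10 µM ATP; % is set by controls: 0 for no effect and ±100 for the full control effect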
In short: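 Phosphorylation of biotinylated GST-cJun(1-79) at Ser73 is measured by AlphaScreen proximity luminescence. Enzyme is JNK3 in HepG2 lysates activated with interleukin-1beta and tumor necrosis factor alpha; ATP is 10 uM final.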

[8] = target: 3',5'-cyclic-AMP phosphodiesterase 4B (Homo sapiens) (UniProt Q07343); test: qHTS Assay for Inhibitors of PDE-IV (AID 607; active = well fitted activation curve with a large enough effect in the main read-out, with a control signal flat, not every such curve was filed as active; note: % of control where 0% means no effect); conditions: HEK293 ACTOne CNG channel cells, membrane potential fluorescence; series mostly up to 22.9 µM
In short: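 Cell-based read-out of cAMP via a modified cyclic nucleotide-gated channel and membrane potential dye (535/590 nm) in HEK293 cells expressing PDE4 endogenously. Compounds tested up to 22.9 uM final; 100 uM RO 20-1724 reference.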

[9] = target: ATP-dependent 6-phosphofructokinase (Trypanosoma brucei brucei) (UniProt O15648); test: qHTS Assay to Find Inhibitors of T. brucei phosphofructokinase: hit validation (AID 492961; active = well fitted curve in the direction sought with a large enough effect; an effect the other way counts as inactive or inconclusive); conditions: T. brucei PFK, ADP-Glo luminescence; series mostly up to 51.4 µM
In short: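 PFK 1.25 nM, F6P 0.5 mM, ATP 0.1 mM, MgCl2 5 mM, 0.1 M TEA pH 8.0, Tween20 0.01%, BSA 0.1%; 45 min RT. ADP-Glo two-step detection, luminescence. qHTS titration; curve fitting with curve-class categorization.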

[10] = qHTS profiling for inhibitors of Plasmodium falciparum proliferation (AID 504749; active = well fitted curve in the direction sought with a large enough effect; an effect the other way counts as inactive or inconclusive;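 note: 0% = DMSO vehicle and full inhibition = artemisinin control; nearly all actives have a fitted effect of over 60% in size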); conditions: P. falciparum in erythrocytes, SYBR Green DNA, 72 h, at 28.7 µM (top of the series)
In short: (§1)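 Quantitative HTS: compounds pinned into medium, infected erythrocytes added (0.3% parasitemia, 2.5% hematocrit), 72 h culture at 37 C under 5% CO2. Saponin/Triton lysis with SYBR Green I, overnight RT, then fluorescence read.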

[11] = test system: AS120; test: as above; conditions: P. falciparum in erythrocytes, SYBR Green DNA, 72 h; series mostly up to 28.7 µM
In short: as §1

[12] = test system: ATS189; test: as above; conditions: P. falciparum in erythrocytes, SYBR Green DNA, 72 h; series mostly up to 28.7 µM
In short: as §1

[13] = test system: CP185; test: as above; conditions: P. falciparum in erythrocytes, SYBR Green DNA, 72 h; series mostly up to 28.7 µM
In short: as §1

[14] = test system: CP191; test: as above; conditions: P. falciparum in erythrocytes, SYBR Green DNA, 72 h; series mostly up to 28.7 µM
In short: as §1

[15] = test system: DIV30; test: as above; conditions: P. falciparum in erythrocytes, SYBR Green DNA, 72 h; series mostly up to 28.7 µM
In short: as §1

[16] = test system: HB3; test: as above; conditions: P. falciparum in erythrocytes, SYBR Green DNA, 72 h; series mostly up to 28.7 µM
In short: as §1

[17] = test system: TAB113; test: as above; conditions: P. falciparum in erythrocytes, SYBR Green DNA, 72 h; series mostly up to 28.7 µM
In short: as §1

[18] = test system: W2; test: as above; conditions: P. falciparum in erythrocytes, SYBR Green DNA, 72 h; series mostly up to 28.7 µM
In short: as §1

[19] = target: Cytochrome P450 1A2 (Homo sapiens) (UniProt P05177); test: p450-cyp1a2 (AID 410; calls by dose curve; note: potency is the fitted concentration of half-maximal effect;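 for activity change, negative = inhibition: -100% = full effect of reference inhibitor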); conditions: recombinant CYP1A2, luciferin-ME demethylation, luminescence; series mostly up to 11.4 µM
In short: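 Luminescent demethylation readout: Luciferin-ME (100uM, equal to Km) turned over by 20nM CYP1A2 for 60 min at room temperature after NADPH regeneration addition, following 10 min compound preincubation. Normalization used 57 uM furafylline as full inhibition.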

[20] = target: Cytochrome P450 3A4 (Homo sapiens) (UniProt P08684); test: qHTS Assay for Activators of Cytochrome P450 3A4 (AID 885; active = well fitted curve in the direction sought with a large enough effect; an effect the other way counts as inactive or inconclusive; note: nearly all actives have a fitted effect of over 65% in size); conditions: recombinant CYP3A4, Luciferin-PPXE luminescence, 60 min; series mostly up to 11.4 µM
In short: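 Luminescent readout of luciferin formed from 25 uM Luciferin-PPXE (KM level) by 20 nM CYP3A4 in 200 mM KPO4, with 60 min NADPH-driven reaction at room temperature after 10 min compound exposure. Ketoconazole (57 uM) defined 100% inhibition.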

Chain of Cytochrome P450 3A4 (Homo sapiens) (P08684 whole entry, looked up): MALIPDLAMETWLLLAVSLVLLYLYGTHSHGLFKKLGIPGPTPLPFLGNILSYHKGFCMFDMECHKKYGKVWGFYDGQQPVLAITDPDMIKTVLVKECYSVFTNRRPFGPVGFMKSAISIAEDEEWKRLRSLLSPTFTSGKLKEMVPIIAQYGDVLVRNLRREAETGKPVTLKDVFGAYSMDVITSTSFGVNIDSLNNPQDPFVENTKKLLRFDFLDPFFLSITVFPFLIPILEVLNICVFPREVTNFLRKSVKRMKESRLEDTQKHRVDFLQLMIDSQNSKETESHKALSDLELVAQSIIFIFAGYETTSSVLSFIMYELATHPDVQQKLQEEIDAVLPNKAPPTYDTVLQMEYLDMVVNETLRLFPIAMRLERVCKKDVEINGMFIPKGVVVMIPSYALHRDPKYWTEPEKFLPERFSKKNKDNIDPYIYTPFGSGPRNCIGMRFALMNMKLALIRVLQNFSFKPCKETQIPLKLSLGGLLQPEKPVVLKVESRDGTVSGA
Chain of Cytochrome P450 1A2 (Homo sapiens) (P05177 whole entry, looked up): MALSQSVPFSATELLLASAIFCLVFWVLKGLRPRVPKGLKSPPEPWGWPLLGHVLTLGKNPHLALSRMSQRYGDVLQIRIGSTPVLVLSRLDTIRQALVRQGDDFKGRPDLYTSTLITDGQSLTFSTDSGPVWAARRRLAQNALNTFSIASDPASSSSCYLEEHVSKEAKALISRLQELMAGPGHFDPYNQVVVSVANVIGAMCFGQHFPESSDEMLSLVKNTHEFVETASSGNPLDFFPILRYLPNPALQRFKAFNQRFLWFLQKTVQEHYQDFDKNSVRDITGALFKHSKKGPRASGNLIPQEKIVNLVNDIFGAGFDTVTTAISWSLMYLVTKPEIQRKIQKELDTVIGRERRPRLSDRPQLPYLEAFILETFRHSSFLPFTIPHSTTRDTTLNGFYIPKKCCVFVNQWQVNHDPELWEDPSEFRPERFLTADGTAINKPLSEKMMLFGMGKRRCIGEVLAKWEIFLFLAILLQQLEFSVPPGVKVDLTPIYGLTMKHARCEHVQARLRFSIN
Chain of Glucocorticoid receptor (Homo sapiens) (P04150 whole entry, looked up, the tested form may be a part): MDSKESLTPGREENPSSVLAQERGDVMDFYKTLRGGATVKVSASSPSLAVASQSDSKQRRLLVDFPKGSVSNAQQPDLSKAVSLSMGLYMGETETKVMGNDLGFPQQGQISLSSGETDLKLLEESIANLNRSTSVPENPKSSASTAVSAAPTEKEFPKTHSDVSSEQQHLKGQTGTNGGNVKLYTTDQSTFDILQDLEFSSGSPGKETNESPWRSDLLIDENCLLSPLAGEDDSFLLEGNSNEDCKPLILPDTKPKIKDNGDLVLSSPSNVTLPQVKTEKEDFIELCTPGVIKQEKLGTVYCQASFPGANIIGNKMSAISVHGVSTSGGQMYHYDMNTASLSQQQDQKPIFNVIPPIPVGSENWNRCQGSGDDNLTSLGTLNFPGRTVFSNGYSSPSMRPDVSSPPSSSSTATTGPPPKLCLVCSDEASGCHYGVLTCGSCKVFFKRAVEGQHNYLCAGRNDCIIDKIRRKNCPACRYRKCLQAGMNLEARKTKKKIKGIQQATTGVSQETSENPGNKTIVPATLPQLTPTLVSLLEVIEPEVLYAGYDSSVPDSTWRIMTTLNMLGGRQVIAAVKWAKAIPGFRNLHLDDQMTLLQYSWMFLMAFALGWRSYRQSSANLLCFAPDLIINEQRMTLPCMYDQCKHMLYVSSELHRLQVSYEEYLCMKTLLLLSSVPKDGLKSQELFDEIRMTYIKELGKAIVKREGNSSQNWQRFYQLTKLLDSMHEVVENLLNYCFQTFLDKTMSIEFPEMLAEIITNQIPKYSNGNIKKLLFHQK
Chain of 3',5'-cyclic-AMP phosphodiesterase 4B (Homo sapiens) (Q07343 whole entry, looked up): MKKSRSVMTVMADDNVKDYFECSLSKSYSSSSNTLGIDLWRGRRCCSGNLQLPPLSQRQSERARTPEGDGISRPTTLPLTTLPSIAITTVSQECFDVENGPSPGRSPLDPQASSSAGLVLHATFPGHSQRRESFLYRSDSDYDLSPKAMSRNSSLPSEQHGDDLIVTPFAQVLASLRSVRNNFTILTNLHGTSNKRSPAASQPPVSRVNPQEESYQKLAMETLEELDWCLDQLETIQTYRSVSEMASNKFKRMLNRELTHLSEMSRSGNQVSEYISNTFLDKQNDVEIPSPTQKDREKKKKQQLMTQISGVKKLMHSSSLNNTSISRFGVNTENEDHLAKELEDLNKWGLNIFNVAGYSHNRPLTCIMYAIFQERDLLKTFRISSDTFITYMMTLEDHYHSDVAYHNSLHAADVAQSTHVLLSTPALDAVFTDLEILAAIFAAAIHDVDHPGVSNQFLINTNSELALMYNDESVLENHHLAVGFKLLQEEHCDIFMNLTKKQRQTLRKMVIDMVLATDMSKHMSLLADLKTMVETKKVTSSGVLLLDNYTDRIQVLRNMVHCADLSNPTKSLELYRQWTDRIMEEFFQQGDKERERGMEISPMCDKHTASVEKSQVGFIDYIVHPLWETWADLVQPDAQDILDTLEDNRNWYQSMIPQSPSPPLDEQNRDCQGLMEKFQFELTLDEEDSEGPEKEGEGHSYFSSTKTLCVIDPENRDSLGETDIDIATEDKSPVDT
Chain of Lysosomal acid glucosylceramidase (Homo sapiens) (P04062 whole entry, looked up): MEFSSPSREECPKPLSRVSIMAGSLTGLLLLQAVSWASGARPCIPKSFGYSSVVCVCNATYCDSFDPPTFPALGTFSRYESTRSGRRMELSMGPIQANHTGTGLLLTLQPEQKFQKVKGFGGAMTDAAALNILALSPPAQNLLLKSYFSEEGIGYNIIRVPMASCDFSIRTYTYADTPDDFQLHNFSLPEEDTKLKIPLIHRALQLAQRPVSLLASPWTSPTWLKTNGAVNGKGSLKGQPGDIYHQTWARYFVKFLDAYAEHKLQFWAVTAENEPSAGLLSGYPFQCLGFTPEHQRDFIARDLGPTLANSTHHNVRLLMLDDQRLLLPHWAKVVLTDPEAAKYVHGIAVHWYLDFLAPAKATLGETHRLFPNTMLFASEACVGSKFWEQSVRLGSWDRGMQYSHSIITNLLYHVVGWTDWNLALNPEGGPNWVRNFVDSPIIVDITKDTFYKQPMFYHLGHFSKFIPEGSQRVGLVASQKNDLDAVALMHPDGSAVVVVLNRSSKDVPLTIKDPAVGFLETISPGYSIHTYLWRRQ
Chain of ATP-dependent 6-phosphofructokinase (Trypanosoma brucei brucei) (O15648 whole entry, looked up): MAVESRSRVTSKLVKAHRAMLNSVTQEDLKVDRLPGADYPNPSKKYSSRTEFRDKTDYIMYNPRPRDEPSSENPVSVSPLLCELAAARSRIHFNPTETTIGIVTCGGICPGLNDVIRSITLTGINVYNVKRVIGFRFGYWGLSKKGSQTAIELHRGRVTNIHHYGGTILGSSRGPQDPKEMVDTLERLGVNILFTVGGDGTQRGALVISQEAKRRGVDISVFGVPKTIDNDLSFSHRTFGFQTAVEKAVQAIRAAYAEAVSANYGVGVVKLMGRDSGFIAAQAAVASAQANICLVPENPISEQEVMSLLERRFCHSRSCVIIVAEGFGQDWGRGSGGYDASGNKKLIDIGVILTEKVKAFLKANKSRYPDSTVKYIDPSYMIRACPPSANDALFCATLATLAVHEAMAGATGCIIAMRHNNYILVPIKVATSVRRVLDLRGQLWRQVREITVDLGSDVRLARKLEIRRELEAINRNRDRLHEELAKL

O=C(O)[C@@H](O)[C@@H](O)[C@H](O)C(=O)CO
inactive: Potency [1] > 11.4 µM | activity change, negative = inhibition [2] -1.75% | activity change, negative = inhibition [3] -10.1% | activity, negative = inhibition [4] 9.54% | Potency [5] > 46 µM | Potency [6] > 9.22 µM | Potency [7] | Potency [8] | outcome [9] | activity, negative = inhibition ([10]; parasite line A) 6.93% | activity, negative = inhibition ([10]; parasite line B) 7.4% | Potency [11] | Potency [12] | Potency [13] | Potency [14] | Potency [15] | Potency [16] | Potency [17] | Potency [18]

O=C(O)CN(CC(=O)O)c1ccccc1
inactive: Potency [1] > 11.4 µM | activity change, negative = inhibition [2] 7.7% | activity change, negative = inhibition [3] 8.14% | activity, negative = inhibition [4] 13.6% | Potency [5] > 46 µM | Potency [6] > 9.22 µM | Potency [7] | Potency [8]

NS(=O)(=O)c1ccc(N=Nc2nc3[nH]cnc(=S)c3[nH]2)cc1
inactive: Potency [1] > 11.4 µM | activity change, negative = inhibition [2] 2.31% | Potency [5] > 46 µM | Potency [7] | Potency [8]
active: Potency [19] 6.31 µM

CC(C)Cn1cnc2c(SCc3ccc(Cl)cc3Cl)nc(N)nc21
active: Potency [19] 1.26 µM
inactive: Potency [1] > 11.4 µM | activity change, negative = inhibition [2] -27.8% | Potency [5] > 46 µM | Potency [6] > 9.22 µM | Potency [7] | Potency [8] | Potency [20]

CC(C)c1cc(C(F)(F)F)nc(NNc2nc(C(C)C)cc(C(F)(F)F)n2)n1
inactive: Potency [1] > 11.4 µM | activity change, negative = inhibition [2] -11.8% | Potency [19] | Potency [5] > 46 µM | Potency [6] > 9.22 µM | Potency [7] | Potency [8] | Potency [20]

N#CC(=NCCO)C1=C(O)c2ccccc2C1=O
inactive: Potency [1] > 11.4 µM | activity change, negative = inhibition [2] -1.5% | activity change, negative = inhibition [3] 17.6% | activity, negative = inhibition [4] 10.7% | Potency [5] > 46 µM | Potency [6] > 9.22 µM | Potency [7]

CCOC(=O)c1c2c(n3ccccc13)C(=O)c1ccccc1C2=O
inactive: Potency [1] > 11.4 µM | activity change, negative = inhibition [2] 19.9% | Potency [5] > 46 µM | Potency [6] > 9.22 µM | Potency [8] | Potency [20]
active: Potency [19] 0.1 µM

Cc1nc2sc3c(c2c(=O)[nH]1)CCCC3
inactive: Potency [1] > 11.4 µM | activity change, negative = inhibition [2] 10.8% | activity change, negative = inhibition [3] -6.08% | activity, negative = inhibition [4] 6.96% | Potency [5] > 46 µM | Potency [6] > 9.22 µM | Potency [7] | Potency [8]
